In the supplement of paper PMC6555819:

Assays:
Assay in all cases: PBM binding z-score (relative to random genomic background probes); higher = stronger binding; sequences stand for … in GC…GCGATTGACAGCGTAGAATGAAGG
[1] = tested on: PPARg:RXRa DBDmut IVT, anti-RXR (DBD mutation: RXRa K156A/R161A, NR concentration 270 nM, RXRa partner concentration 90 nM)
Summary of the method: (§1)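 Binding buffer was PBS pH 7.4 with 2% milk, 0.02% Triton X-100, 1 mM DTT, 0.2 mg/mL BSA and 0.4 mg/ml salmon testes DNA. In it, ligand-free nuclear receptor dimers were incubated 1 h on custom Agilent 4×180K protein-binding microarrays carrying double-stranded probes. Antibodies against each partner (one per run) detected binding, and z-scores were calculated against random background probes after regression normalization of scanned fluorescence.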

[2] = tested on: PPARg:RXRa IVT, anti-PPARg (NR concentration 270 nM, RXRa partner concentration 90 nM)
Summary of the method: as §1

[3] = tested on: PPARg DBDmut:RXRa IVT, anti-PPARg (DBD mutation: PPARg1 K132A/R137A, NR concentration 270 nM, RXRa partner concentration 90 nM)
Summary of the method: as §1

[4] = tested on: PPARg DBDmut IVT, anti-PPARg (DBD mutation: PPARg1 K132A/R137A, NR concentration 270 nM)
Summary of the method: as §1

[5] = tested on: PPARg homodimer (NR concentration 180 nM)
Summary of the method: as §1

[6] = tested on: PXR:RXRa (NR concentration 270 nM, RXRa partner concentration 90 nM)
Summary of the method: as §1

[7] = tested on: PXR homodimer (NR concentration 270 nM)
Summary of the method: as §1

[8] = tested on: RARa:RXR (NR concentration 270 nM, RXRa partner concentration 90 nM)
Summary of the method: as §1

[9] = tested on: RARa homodimer (NR concentration 270 nM)
Summary of the method: as §1

[10] = tested on: RARb:RXRa (NR concentration 270 nM, RXRa partner concentration 90 nM)
Summary of the method: as §1

Sequence | PBM binding z-score [1] | PBM binding z-score [2] | PBM binding z-score [3] | PBM binding z-score [4] | PBM binding z-score [5] | PBM binding z-score [6] | PBM binding z-score [7] | PBM binding z-score [8] | PBM binding z-score [9] | PBM binding z-score [10]
ATCTCTAGGAAACAAGTTCAGTGAAAGAGAGGAC | -0.477 | 0.373 | 0.113 | 0.509 | 0.901 | 1.24 | 1.82 | 0.58 | 0.878 | 1.17
ATCGACAGGTCGAGGTGAGTATAGAGAAAGGGAA | -0.576 | 0.778 | -0.0493 | -0.0748 | 0.551 | 0.0775 | 0.0221 | 0.649 | 0.423 | 1.69
ACAGACAGGTTAGTGAAGGTAACTCAGCTGGACG | 0.174 | 0.407 | 0.284 | 0.465 | 0.573 | -0.0921 | -0.25 | 0.306 | 0.0654 | 0.755
GCTATTAGTTGTAAGGGCAACCGAATGATTCTCG | 0.378 | 0.518 | 0.0721 | 0.01 | 0.811 | 0.273 | 0.159 | 0.496 | 0.359 | 1.41
GCTATTAGTTGACAGGGCAACCGAATGATTCTCG | 0.297 | 0.029 | 0.0418 | 0.353 | 0.467 | -0.171 | 0.105 | -0.228 | 0.00268 | 0.489
GCGACTGGGGCATCAGCAGGTTAGCATAACTTAA | 3.62 | 2.57 | -1.06 | -1.09 | -0.262 | -0.392 | -0.845 | -0.492 | -0.942 | 0.511
ATAGGTAGGTTAGCTGGGGTCATTCAGACTAGGC | 2.88 | 2.9 | 1.18 | 0.716 | 3.23 | 6.38 | 4.41 | 5.88 | 1.73 | 3.2
TAGCCTAGGTCATTCAGGGGACAGTATAGAAAGC | 2.17 | 3.28 | 0.412 | 0.909 | 1.58 | 2.58 | 0.0541 | 3.72 | 0.228 | 4.09
AGAATGAGGTTACCTAAGATCAGGGAAACGCTTG | 2.92 | 2.93 | 1.22 | 0.151 | 1.06 | 1.67 | 0.241 | 2.62 | -0.231 | 1.95
TTACCAAGGTGAAAGGACGTTGATGCACGCCTTG | 1.91 | 2.84 | 0.863 | 0.655 | 0.691 | -0.0719 | -0.136 | 0.603 | -0.181 | 1.6
ATCGAAAGGTCGGCGAGGTGAGTATACACCGTTT | -0.166 | 1.39 | 0.74 | 0.0118 | 0.989 | 2.25 | -0.157 | 2.77 | -0.0319 | 3.5
CTTCCAAGGTCAAGGTCAGTGAAAGAGACTCGAA | 3.34 | 4.97 | 0.569 | 0.303 | 3.58 | 4.76 | 1.05 | 5.07 | 0.686 | 5.83
GCTAGTTGGTCAGTAAAAGGTCACAGACCGGTCG | 1.25 | 3.03 | -0.272 | 0.44 | 3.83 | 4.92 | 1.24 | 6.32 | 1.97 | 4.51
CCGACTGGGCCACGAAAGGTCATTGATTCAGTGA | 4.66 | 4.28 | -0.928 | -1.23 | 2.39 | 5.17 | 0.941 | 4.89 | 0.265 | 3.79
CCTTACCGGTCACTGACAGGTTATAGCATTTGGA | 0.892 | 1.17 | 0.534 | 0.217 | 2.23 | 1.01 | 0.467 | 1.29 | 1.61 | 3.06
CGTCCAAGGTCAGCCGGTCAGTGAAAGCGACGTG | 2.51 | 2.75 | -0.217 | -1.45 | 2.55 | 2.9 | 0.408 | 3.71 | 0.671 | 5
GCGATTGGGGCAAAGCAGGTTACCATAAGGTTGG | 2.25 | 1.69 | -0.0926 | -0.514 | 0.213 | 0.707 | -0.215 | 1.13 | 0.0153 | 0.946
CGAACTAGGTCCGAACAGGACAGTGAAGGATGAT | 1.53 | 0.592 | -1.02 | -0.172 | -1.32 | -0.715 | -0.581 | -0.746 | -0.281 | -0.345
ATATCTAGGTAACAAGTTCAGTGAAAGAGAGGAC | 6.96 | 6.85 | 2.71 | 2.4 | 1.51 | 1.64 | 1.49 | 0.979 | 1.72 | 1.58
TCTGCTAGGTCAACGATGGTAAGCTAATCTGCTA | 4.18 | 4.18 | 0.49 | -0.213 | 0.663 | 0.925 | -1.17 | 1.92 | -1 | 4.03
TCATTTAGGTAAATGCTAGGTGAAAGTCCGATCT | 3.13 | 2.44 | 1.71 | 1.17 | 0.343 | 0.445 | -0.0267 | 0.799 | 0.628 | 0.562
CGAACGAGGGCATGAGTTGATCGCAAATGCCGAT | 2.91 | 2.12 | 0.532 | -0.694 | -0.0725 | 0.503 | -0.144 | 0.222 | -0.96 | 1.86
CCTACTGGGCCATCAGGTCATTGCTATCAACGTT | 4.86 | 4.95 | 0.318 | -0.34 | 1.02 | 1.75 | 0.209 | 2.17 | -0.0297 | 2.35
